# Measurements reported in PubChem BioAssay (Tox21).
# Values without a mark were called inactive. Inconclusive results are not listed. Entries that show only a call come without a potency. Calls of active or inactive are those of the source. Unless noted, calls come from the whole dose curve.
# Key:
# [1] = Nuclear factor erythroid 2-related factor 2/antioxidant responsive element (Nrf2/ARE) small molecule agonists: qHTS cell viability counter screen in human keratinocytes (AID 1919968; active = well fitted curve in the direction sought with a large enough effect in the repeat runs; an effect the other way counts as inactive or inconclusive; note: nearly all actives have a fitted effect of over 55% in size)
# Summary of the method: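 Fluorescence read-out from CellTiter-Fluor after 1 h at 37 C. Wells held HaCaT-derived ARE-luciferase reporter cells (1,500/well) treated 23 h with DMSO-dissolved compounds. Run in the same wells as the luciferase agonist read.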
# [2] = Nuclear factor erythroid 2-related factor 2/antioxidant responsive element (Nrf2/ARE) small molecule agonists: luciferase reporter gene qHTS assay in human keratinocytes (AID 1919969); note: nearly all actives have a fitted effect of over 35% in size; note: potency is the fitted concentration of half-maximal effect
# [3] = target: Gonadotropin-releasing hormone receptor (Homo sapiens) (UniProt P30968); test: Human gonadotropin-releasing hormone receptor (GnRHR) small molecule agonists, calcium flux assay in GnRHR-HEK293 cells (AID 1920063); note: nearly all actives have a fitted effect of over 35% in size
# Chain of Gonadotropin-releasing hormone receptor (Homo sapiens) (P30968 whole entry, looked up): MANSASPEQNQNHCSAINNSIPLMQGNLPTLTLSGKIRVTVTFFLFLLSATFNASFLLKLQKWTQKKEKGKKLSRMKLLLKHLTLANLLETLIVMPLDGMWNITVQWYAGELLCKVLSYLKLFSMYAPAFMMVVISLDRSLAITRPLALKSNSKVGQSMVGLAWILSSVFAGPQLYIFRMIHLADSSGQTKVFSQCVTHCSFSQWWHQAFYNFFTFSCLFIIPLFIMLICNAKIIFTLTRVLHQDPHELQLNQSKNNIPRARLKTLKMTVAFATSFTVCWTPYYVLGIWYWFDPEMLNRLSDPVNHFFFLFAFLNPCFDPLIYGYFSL
# Summary of the method: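 Calcium-dye fluorescence, Ex/Em=480/540, recorded every 1 sec over 3 min after compound addition to GnRHR-HEK293 cells. Cells had been seeded 18 hours earlier and dye-loaded for 1 hour at 37 C. Fifteen concentrations, triplicates.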
# [4] = target: KiSS-1 receptor (Homo sapiens) (UniProt Q969F8); test: Human kisspeptin (KISS1R) small molecule agonists, calcium flux assay in KISS1R-HEK293 cells (AID 1920064; active = well fitted curve in the direction sought with a large enough effect in the repeat runs; an effect the other way counts as inactive or inconclusive)
# Chain of KiSS-1 receptor (Homo sapiens) (Q969F8 whole entry, looked up): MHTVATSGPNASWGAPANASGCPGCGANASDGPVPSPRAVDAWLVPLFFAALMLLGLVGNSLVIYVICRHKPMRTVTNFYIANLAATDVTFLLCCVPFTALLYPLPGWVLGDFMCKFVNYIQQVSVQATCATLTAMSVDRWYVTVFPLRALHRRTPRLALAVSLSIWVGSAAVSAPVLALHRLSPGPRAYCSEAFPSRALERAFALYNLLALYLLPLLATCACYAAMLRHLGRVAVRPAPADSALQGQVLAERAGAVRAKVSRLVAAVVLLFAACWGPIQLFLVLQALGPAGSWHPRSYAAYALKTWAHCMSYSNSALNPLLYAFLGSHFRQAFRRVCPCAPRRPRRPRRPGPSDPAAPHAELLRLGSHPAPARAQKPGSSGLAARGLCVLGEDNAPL
# Summary of the method: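 Calcium flux read-out: kinetic fluorescence at Ex/Em=480/540, 1 s intervals over 3 min, after pin-tool compound addition to dye-loaded KISS1R-HEK293 cells. Fifteen concentrations, triplicates.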
# [5] = G protein-coupled receptor (GPCR) small molecule agonists, calcium flux assay: HEK293 wild type cell line counter screen (AID 1920065)
# Summary of the method: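 Agonist mode; 18 h seeding at 37 C, 1 h dye load at 37 C; compounds pinned from DMSO, ATP as positive control; kinetic fluorescence 480/540 nm, 3 min, 1 s reads; 15 concentrations, triplicate.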
# [6] = p53 small molecule agonists, cell-based qHTS assay with human liver microsomes (AID 1963577);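 note: p53 response element beta-lactamase reporter cells with liver microsomes plus NADPH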
# Summary of the method: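 In this qHTS, p53 response-element beta-lactamase cells receive test compound together with a microsome/NADPH activating system (0.5 mg/mL final each) and are incubated 16 h at 37 C before LiveBLAzer fluorescence detection.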
# [7] = p53 small molecule agonists, cell-based qHTS assay with rat liver microsomes (AID 1963578)
# Summary of the method: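 Agonist mode in p53RE-bla reporter cells, with compounds co-incubated 16 h at 37 C alongside 0.5 mg/mL rat liver microsomes and 0.5 mg/mL NADPH (final), followed by a 2 h LiveBLAzer detection step.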
# [8] = p53 small molecule agonists, cell-based qHTS assay with human liver microsomes: qHTS cell viability counter screen (AID 1963579); note: nearly all actives have a fitted effect of over 45% in size
# Summary of the method: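 Metabolically activated exposure: compounds, human liver microsomes and NADPH (0.5 mg/mL final apiece) were added to p53RE-bla cells seeded 5 h earlier, left 16 h at 37 C, and then assessed for viability by CellTiter-Glo luminescence.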
# [9] = p53 small molecule agonists, cell-based qHTS assay with rat liver microsomes: qHTS cell viability counter screen (AID 1963580); note: nearly all actives have a fitted effect of over 45% in size
# Summary of the method: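 Cytotoxicity counter screen: intracellular ATP read by CellTiter-Glo luminescence in the p53 reporter wells. HCT-116 p53RE-bla cells were treated for 16 h at 37 C alongside rat liver microsomes and NADPH, each 0.5 mg/mL final.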
# [10] = p53 small molecule agonists, cell-based qHTS assay (AID 1963582; active = well fitted activation curve with a large enough effect in the signal ratio in the repeat runs, not every such curve was filed as active; the % refers to the signal ratio)
# Summary of the method: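 Fluorescence intensity read-out of a beta-lactamase reporter under a p53 response element. Cells were exposed to DMSO-dissolved compounds for 16 h at 37 C, then developed with FRET substrate for 2 h at RT.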
# [11] = target: 5-hydroxytryptamine receptor 2A (Homo sapiens) (UniProt P28223); test: 5-hydroxytryptamine receptor 2A (HTR2A) small molecule antagonists, cell-based qHTS assay (AID 1963586); note: nearly all actives have a fitted effect of over 45% in size
# Chain of 5-hydroxytryptamine receptor 2A (Homo sapiens) (P28223 whole entry, looked up): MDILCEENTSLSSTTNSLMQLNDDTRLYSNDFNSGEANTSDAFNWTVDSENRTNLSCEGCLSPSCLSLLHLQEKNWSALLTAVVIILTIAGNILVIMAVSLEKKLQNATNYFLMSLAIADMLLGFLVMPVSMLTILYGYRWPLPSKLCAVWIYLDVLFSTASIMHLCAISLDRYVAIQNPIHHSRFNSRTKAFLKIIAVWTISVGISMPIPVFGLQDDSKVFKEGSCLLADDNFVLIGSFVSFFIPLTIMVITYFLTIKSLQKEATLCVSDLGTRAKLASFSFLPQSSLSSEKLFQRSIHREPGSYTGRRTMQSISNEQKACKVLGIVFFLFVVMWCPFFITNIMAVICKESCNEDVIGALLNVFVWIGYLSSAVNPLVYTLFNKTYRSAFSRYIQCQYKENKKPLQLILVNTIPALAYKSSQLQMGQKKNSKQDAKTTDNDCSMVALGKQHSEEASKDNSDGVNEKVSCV
# Summary of the method: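 CHO cells stably expressing human HTR2A were plated for 18 h at 37 C, then loaded with calcium dye for 1 h. Compounds were preincubated 5 min at room temperature before DOI (4 nM solution) was added. Kinetic fluorescence was read for 3 min.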
# [12] = target: Muscarinic acetylcholine receptor M1 (Homo sapiens) (UniProt P11229); test: Cholinergic receptor muscarinic 1 (CHRM1) small molecule agonists, cell-based qHTS assay (AID 1963589); note: nearly all actives have a fitted effect of over 35% in size
# Chain of Muscarinic acetylcholine receptor M1 (Homo sapiens) (P11229 whole entry, looked up): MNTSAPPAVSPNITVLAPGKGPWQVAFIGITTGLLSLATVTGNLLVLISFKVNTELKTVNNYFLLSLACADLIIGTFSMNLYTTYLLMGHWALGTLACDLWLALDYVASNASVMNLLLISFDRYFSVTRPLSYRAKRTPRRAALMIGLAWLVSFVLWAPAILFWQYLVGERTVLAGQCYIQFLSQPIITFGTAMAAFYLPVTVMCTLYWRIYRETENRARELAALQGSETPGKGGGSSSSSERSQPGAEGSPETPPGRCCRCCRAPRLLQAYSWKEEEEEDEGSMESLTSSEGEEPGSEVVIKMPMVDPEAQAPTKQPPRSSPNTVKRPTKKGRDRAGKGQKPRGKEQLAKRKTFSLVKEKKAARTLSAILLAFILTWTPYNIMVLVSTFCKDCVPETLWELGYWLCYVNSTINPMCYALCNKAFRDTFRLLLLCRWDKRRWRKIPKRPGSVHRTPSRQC
# Summary of the method: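 Calcium flux read-out: kinetic fluorescence at 1 sec intervals after pin-tool compound addition to dye-loaded CHRM1-CHO cells (human M1). Agonist mode; 15 concentrations tested in triplicate independent runs.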
# [13] = cAMP Responsive Elements (CRE) small molecule agonists, cell-based qHTS assay (AID 1963590)
# Summary of the method: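 Beta-lactamase reporter readout: LiveBLAzer B/G FRET substrate, 2 h at room temperature, added after 3 h compound treatment of CRE-bla HEK 293T cells at 37 C/5% CO2.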
# [14] = cAMP Responsive Elements (CRE) small molecule antagonists, cell-based qHTS assay (AID 1963591; active = well fitted inhibition curve with a large enough effect in the signal ratio in the repeat runs, not every such curve was filed as active; the % refers to the signal ratio)
# Summary of the method: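 HEK293T CRE-bla; 18 h preincubation; compound pin-transfer; NKH477 0.25 uM final, 3 h, 37 C; LiveBLAzer FRET substrate 2 h RT.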
# [15] = target: Beta-2 adrenergic receptor (Homo sapiens) (UniProt P07550); test: Adrenergic beta2 receptor (ADRB2) small molecule antagonists, cell-based qHTS assay (AID 1963592); note: series mostly up to about 92 µM; nearly all actives have a fitted effect of over 50% in size
# Chain of Beta-2 adrenergic receptor (Homo sapiens) (P07550 whole entry, looked up): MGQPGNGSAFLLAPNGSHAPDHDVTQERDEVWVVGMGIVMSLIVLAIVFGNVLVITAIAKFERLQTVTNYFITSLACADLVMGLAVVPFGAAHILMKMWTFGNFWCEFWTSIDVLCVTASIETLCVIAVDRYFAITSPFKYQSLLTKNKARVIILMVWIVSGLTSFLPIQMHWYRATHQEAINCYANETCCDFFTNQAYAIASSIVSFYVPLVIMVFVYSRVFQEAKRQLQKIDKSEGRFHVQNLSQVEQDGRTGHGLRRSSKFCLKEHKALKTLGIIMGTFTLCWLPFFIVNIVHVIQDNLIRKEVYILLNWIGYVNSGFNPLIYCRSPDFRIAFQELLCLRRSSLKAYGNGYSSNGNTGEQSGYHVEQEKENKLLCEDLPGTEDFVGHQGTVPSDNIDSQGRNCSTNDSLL
# Summary of the method: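 Assay format: CHO-ADRB2 cells, 18-20hr seeding at 37C/5% CO2, then compound plus 1nM isoproterenol agonist mix for 0.5hr RT. Homogeneous time-resolved fluorescence cAMP detection after 1hr, expressed as 665/615 nm ratio.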
# [16] = target: D(2) dopamine receptor (Homo sapiens) (UniProt P14416); test: Dopamine D2 receptor (DRD2) small molecule agonists, cell-based qHTS assay (AID 1963594); note: nearly all actives have a fitted effect of over 35% in size
# Chain of D(2) dopamine receptor (Homo sapiens) (P14416 whole entry, looked up): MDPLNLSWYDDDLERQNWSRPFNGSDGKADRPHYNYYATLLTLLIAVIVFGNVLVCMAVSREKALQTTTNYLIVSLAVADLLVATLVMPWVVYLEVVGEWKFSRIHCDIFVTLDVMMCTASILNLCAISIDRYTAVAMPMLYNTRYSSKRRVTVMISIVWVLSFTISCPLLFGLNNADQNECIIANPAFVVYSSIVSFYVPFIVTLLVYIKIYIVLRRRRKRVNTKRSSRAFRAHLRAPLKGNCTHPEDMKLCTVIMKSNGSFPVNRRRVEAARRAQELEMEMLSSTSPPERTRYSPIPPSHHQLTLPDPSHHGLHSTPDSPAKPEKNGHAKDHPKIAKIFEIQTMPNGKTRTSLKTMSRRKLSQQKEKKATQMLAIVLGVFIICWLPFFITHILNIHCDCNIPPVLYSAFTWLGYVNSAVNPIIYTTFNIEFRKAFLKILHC
# Summary of the method: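 cAMP accumulation in DRD2-HEK293 cells measured by HTRF after 1 h detection; compounds added 10 min before NKH477 (200nM […]) forskolin-analogue stimulation, 30 min at room temperature, with Ro20-1724 present at 0.1 mM final.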
# [17] = target: D(2) dopamine receptor (Homo sapiens) (UniProt P14416); test: Dopamine D2 receptor (DRD2) small molecule antagonists, cell-based qHTS assay (AID 1963595; active = well fitted inhibition curve with a large enough effect in the signal ratio in the repeat runs, with a control signal flat; the % refers to the signal ratio)
# Summary of the method: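 Cells were plated and grown for 24 h at 37 °C. Ro20-1724 (0.1 mM final) went in first, then compound for 10 min. NKH477 (200 nM) with quinpirole (12 nM) followed for 30 min at RT, then HTRF detection reagents for 1 h.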
# [18] = target: 5-hydroxytryptamine receptor 2A (Homo sapiens) (UniProt P28223); test: 5-hydroxytryptamine receptor 2A (HTR2A) small molecule agonists, cell-based qHTS assay (AID 1963587); note: nearly all actives have a fitted effect of over 30% in size
# Summary of the method: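 Kinetic calcium-flux fluorescence (2 min, 1 sec intervals) after compound addition in agonist mode. HTR2A-CHO cells were cultured 18 h, then dye-loaded 1 h at 37 C.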
# [19] = target: Muscarinic acetylcholine receptor M1 (Homo sapiens) (UniProt P11229); test: Cholinergic receptor muscarinic 1 (CHRM1) small molecule antagonists, cell-based qHTS assay (AID 1963588); note: nearly all actives have a fitted effect of over 40% in size
# Summary of the method: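 Compounds were tested at 15 concentrations in three independent runs. Dye-loaded CHRM1-CHO cells were exposed 5 min at room temperature before stimulation by acetylcholine added at 50nM. Intracellular calcium was read kinetically on FDSS for 3 min.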
# [20] = target: Beta-2 adrenergic receptor (Homo sapiens) (UniProt P07550); test: Adrenergic beta2 receptor (ADRB2) small molecule agonists, cell-based qHTS assay (AID 1963593);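 note: CHO cells stably overexpressing human ADRB2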
# Summary of the method: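 CHO cells stably over-expressing ADRB2 were plated overnight at 37C, then dosed with compounds plus a stimulation mix containing 100uM IBMX and 25uM Ro-20-1724 for 0.5hr at room temperature. cAMP was measured by HTRF competition, 1hr.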
compound,measurement,setting,value
CC(=O)OC(C)(C)C,Potency,[1],inactive
same,Potency,[2],inactive
same,Potency,[3],inactive
same,outcome,[4],inactive
same,outcome,[5],inactive
same,Potency,[6],inactive
same,Potency,[7],inactive
same,Potency,[8],inactive
same,Potency,[9],inactive
same,Potency,[10],inactive
same,Potency,[11],inactive
same,Potency,[12],inactive
same,Potency,[13],inactive
same,Potency,[14],inactive
same,Potency,[15],inactive
same,Potency,[16],inactive
same,Potency,[17],inactive
O=C(O)c1cn(C2CC2)c2cc(Cl)c(F)cc2c1=O,Potency,[1],inactive
same,Potency,[2],13.3 µM (active)
same,Potency,[3],inactive
same,outcome,[4],inactive
same,outcome,[5],inactive
same,Potency,[6],inactive
same,Potency,[7],inactive
same,Potency,[8],inactive
same,Potency,[9],inactive
same,Potency,[10],inactive
same,Potency,[11],inactive
same,Potency,[18],inactive
same,Potency,[19],inactive
same,Potency,[12],inactive
same,Potency,[15],inactive
same,Potency,[16],inactive
same,Potency,[17],inactive
CCCCOC(=O)CC,Potency,[1],inactive
same,Potency,[2],inactive
same,Potency,[3],inactive
same,outcome,[4],inactive
same,outcome,[5],inactive
same,Potency,[6],inactive
same,Potency,[7],inactive
same,Potency,[8],inactive
same,Potency,[9],inactive
same,Potency,[10],inactive
same,Potency,[18],inactive
same,Potency,[19],inactive
same,Potency,[12],inactive
same,Potency,[13],inactive
same,Potency,[14],inactive
same,Potency,[15],inactive
same,Potency,[20],inactive
same,Potency,[16],inactive
Oc1ccc(Nc2ccccc2)cc1,Potency,[1],inactive
same,Potency,[2],61.1 µM (active)
same,Potency,[3],inactive
same,outcome,[4],inactive
same,outcome,[5],inactive
same,Potency,[6],inactive
same,Potency,[7],inactive
same,Potency,[8],inactive
same,Potency,[9],inactive
same,Potency,[10],inactive
same,Potency,[11],inactive
same,Potency,[18],inactive
same,Potency,[19],inactive
same,Potency,[12],inactive
same,Potency,[13],inactive
same,Potency,[16],inactive
same,Potency,[17],inactive
CN1CCN(c2c(F)cc3c(=O)c(C(=O)O)cn4c3c2OCN4C)CC1,"activity change, negative = cytotoxicity",[1],9.2% [at 19 µM]
same,"activity, positive = activation",[2],-3.8% [at 19 µM]
same,activity change,[3],"0.0141% [at 11.8 µM, hits give high values]"
same,activation,[4],-1.38% [at 15.8 µM]
same,activation,[5],-0.0119% [at 11.8 µM]
same,activation,[6],0.808% [at 13.5 µM]
same,activation,[7],-0.432% [at 13.6 µM]
same,"activity change, negative = cytotoxicity",[8],-4.82% [at 13.5 µM]
same,"activity change, negative = cytotoxicity",[9],-2.46% [at 13.5 µM]
same,activation,[10],-0.645% [at 13.5 µM]
same,"activity, negative = inhibition",[11],-5.02% [at 12.7 µM]
same,activation,[18],-1.68% [at 15.9 µM]
same,"activity, negative = inhibition",[19],-0.388% [at 12.6 µM]
same,activation,[12],-0.139% [at 15.8 µM]
same,"activity change, negative = inhibition",[14],-9.33% [at 18.9 µM]
same,Potency,[20],inactive
same,activation,[16],11.6% [at 19 µM]
same,"activity change, negative = inhibition",[17],2.83% [at 18.9 µM]
O=C(O)c1ccc(Cl)cc1Cl,Potency,[1],inactive
same,Potency,[2],inactive
same,Potency,[3],inactive
same,outcome,[4],inactive
same,outcome,[5],inactive
same,Potency,[6],inactive
same,Potency,[7],inactive
same,Potency,[8],inactive
same,Potency,[9],inactive
same,Potency,[10],inactive
same,Potency,[11],inactive
same,Potency,[12],inactive
same,Potency,[13],inactive
same,Potency,[14],inactive
same,Potency,[15],inactive
same,Potency,[16],inactive
Nc1ccc(C(=O)Oc2ccccc2)c(O)c1,Potency,[1],inactive
same,Potency,[2],inactive
same,Potency,[3],inactive
same,outcome,[4],inactive
same,outcome,[5],inactive
same,Potency,[6],inactive
same,Potency,[7],inactive
same,Potency,[8],inactive
same,Potency,[9],inactive
same,Potency,[10],inactive
same,Potency,[11],inactive
same,Potency,[18],inactive
same,Potency,[12],inactive
same,Potency,[13],inactive
same,Potency,[14],inactive
same,Potency,[16],inactive
same,Potency,[17],inactive
